In all, about 5,500 compounds went through this assay and about 2,000 (36%) were called active. Another 18% or so got no clear call; they are omitted. Rule as the data show it: active = normalized growth mostly below about 0.91 (no sharp cut-off); inconclusive = no clear call, values can overlap the other calls; inactive = mostly above about 0.92. The list shows a part of the results.
Assay: chemical genetic growth profiling, strain panel (AID 1159580);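 also: tested at 20 µM; growth read once vehicle control cultures reached saturation at 30 °C; 1 = growth at the plate median or of vehicle wells; lower values mean less growth of the strain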
Settings: growth OD

Measured: normalized growth

CCCC(=O)Nc1ccc(OCC(O)CNC(C)C)c(C(C)=O)c1 (configuration not stated)
inactive: S. cerevisiae deletion strains, locus YJR075W, strain HOC1, active compounds read low 1.03 | S. cerevisiae deletion strains, locus YKL009W, strain mrt4, active compounds read low 1.02 | S. cerevisiae deletion strains, locus YKL068W, active compounds read low 1.02 | S. cerevisiae deletion strains, locus YKL085W, strain MDH1 (second series), active compounds read low 1.01 | S. cerevisiae deletion strains, locus YKL085W, strain MDH1, active compounds read low 1.01 | S. cerevisiae deletion strains, locus YKL160W, strain elf1, active compounds read low 1.02 | S. cerevisiae deletion strains, locus YKL190W, strain CNB1, active compounds read low 1.01 | S. cerevisiae deletion strains, locus YKR001C, strain vps1, active compounds read low 1.04 | S. cerevisiae deletion strains, locus YKR026C, strain gcn3, active compounds read low 1.01 | S. cerevisiae deletion strains, locus YKR091W, strain srl3, active compounds read low 1 | S. cerevisiae deletion strains, locus YLL001W, strain dnm1, active compounds read low 1.02 | S. cerevisiae deletion strains, locus YLL026W, active compounds read low 1.01 | S. cerevisiae deletion strains, locus YLL041C, strain sdh2, active compounds read low 1.01 | S. cerevisiae deletion strains, locus YLR027C, strain aat2, active compounds read low 1.01 | S. cerevisiae deletion strains, locus YLR039C, strain RIC1, active compounds read low 1.06 | S. cerevisiae deletion strains, locus YLR058C, strain SHM2, active compounds read low 1.01 | S. cerevisiae deletion strains, locus YLR102C, strain apc9, active compounds read low 1.01 | S. cerevisiae deletion strains, locus YLR113W, strain HOG1, active compounds read low 0.999 | S. cerevisiae deletion strains, locus YLR221C, strain rsa3, active compounds read low 1.01 | S. cerevisiae deletion strains, locus YLR258W, strain gsy2, active compounds read low 1.02 | S. cerevisiae deletion strains, locus YLR262C, strain YPT6 (second series), active compounds read low 1.02 | S. cerevisiae deletion strains, locus YLR262C, strain YPT6, active compounds read low 1.02 | S. cerevisiae deletion strains, locus YLR268W, strain sec22, active compounds read low 1.05 | S. cerevisiae deletion strains, locus YLR320W, strain mms22, active compounds read low 1 | S. cerevisiae deletion strains, locus YLR330W, strain CHS5, active compounds read low 1.01 | S. cerevisiae deletion strains, locus YLR342W, strain FKS1 (second series), active compounds read low 1 | S. cerevisiae deletion strains, locus YLR342W, strain FKS1, active compounds read low 1.01 | S. cerevisiae deletion strains, locus YLR357W, strain rsc2, active compounds read low 0.97 | S. cerevisiae deletion strains, locus YLR370C, strain arc18, active compounds read low 1.02 | S. cerevisiae deletion strains, locus YLR371W, strain rom2, active compounds read low 1.02 | S. cerevisiae deletion strains, locus YLR384C, strain iki3, active compounds read low 1.01 | S. cerevisiae deletion strains, locus YLR418C, strain cdc73, active compounds read low 1.05 | S. cerevisiae deletion strains, locus YML016C, strain PPZ1, active compounds read low 1.01 | S. cerevisiae deletion strains, locus YML032C, strain rad52, active compounds read low 1.02 | S. cerevisiae deletion strains, locus YML120C, strain ndi1, active compounds read low 0.999 | S. cerevisiae deletion strains, locus YML124C, strain tub3, active compounds read low 1.02 | S. cerevisiae deletion strains, locus YMR058W, strain fet3, active compounds read low 1 | S. cerevisiae deletion strains, locus YMR078C, strain ctf18, active compounds read low 1.02 | S. cerevisiae deletion strains, locus YMR125W, strain sto1, active compounds read low 1 | S. cerevisiae deletion strains, locus YMR129W, active compounds read low 1.01 | S. cerevisiae deletion strains, locus YMR205C, strain PFK2, active compounds read low 1 | S. cerevisiae deletion strains, locus YMR223W, strain ubp8, active compounds read low 1 | S. cerevisiae deletion strains, locus YMR231W, strain pep5, active compounds read low 1.02 | S. cerevisiae deletion strains, locus YMR263W, strain SAP30, active compounds read low 1.02 | S. cerevisiae deletion strains, locus YMR307W, strain GAS1, active compounds read low 1.03 | S. cerevisiae deletion strains, locus YNL067W, strain RPL9B, active compounds read low 1.03 | S. cerevisiae deletion strains, locus YNL071W, strain lat1, active compounds read low 1.02 | S. cerevisiae deletion strains, locus YNL128W, strain TEP1, active compounds read low 1.01 | S. cerevisiae deletion strains, locus YNL153C, strain GIM3, active compounds read low 1.02 | S. cerevisiae deletion strains, locus YNL183C, strain NPR1, active compounds read low 0.97 | S. cerevisiae deletion strains, locus YNL209W, strain ssb2, active compounds read low 1.04 | S. cerevisiae deletion strains, locus YNL233W, strain BNI4, active compounds read low 1.01 | S. cerevisiae deletion strains, locus YNL248C, strain rpa49, active compounds read low 1.03 | S. cerevisiae deletion strains, locus YNL250W, strain rad50, active compounds read low 1.01 | S. cerevisiae deletion strains, locus YNL271C, strain bni1, active compounds read low 1.02 | S. cerevisiae deletion strains, locus YNL298W, strain CLA4, active compounds read low 1.02 | S. cerevisiae deletion strains, locus YNL307C, strain MCK1, active compounds read low 1.02 | S. cerevisiae deletion strains, locus YNL322C, strain KRE1 (second series), active compounds read low 1.03 | S. cerevisiae deletion strains, locus YNL322C, strain KRE1, active compounds read low 1.01 | S. cerevisiae deletion strains, locus YNR049C, strain mso1, active compounds read low 1.01 | S. cerevisiae deletion strains, locus YNR052C, strain pop2, active compounds read low 1.02 | S. cerevisiae deletion strains, locus YOL006C, strain TOP1, active compounds read low 1.07 | S. cerevisiae deletion strains, locus YOL012C, strain htz1 0.744 | S. cerevisiae deletion strains, locus YOL147C, strain pex11, active compounds read low 1.02 | S. cerevisiae deletion strains, locus YOR001W, strain rrp6, active compounds read low 1.01 | S. cerevisiae deletion strains, locus YOR061W, strain CKA2, active compounds read low 1.01 | S. cerevisiae deletion strains, locus YOR069W, strain VPS5, active compounds read low 1.01 | S. cerevisiae deletion strains, locus YOR070C, strain gyp1, active compounds read low 1.02 | S. cerevisiae deletion strains, locus YOR080W, strain dia2, active compounds read low 1.02 | S. cerevisiae deletion strains, locus YOR083W, strain WHI5, active compounds read low 0.988 | S. cerevisiae deletion strains, locus YOR106W, strain vam3, active compounds read low 1.03 | S. cerevisiae deletion strains, locus YOR136W, strain idh2, active compounds read low 1.01 | S. cerevisiae deletion strains, locus YOR144C, strain elg1, active compounds read low 1.02 | S. cerevisiae deletion strains, locus YOR184W, strain ser1, active compounds read low 1.03 | S. cerevisiae deletion strains, locus YOR231W, strain MKK1, active compounds read low 0.993 | S. cerevisiae deletion strains, locus YOR265W, strain rbl2, active compounds read low 1.02 | S. cerevisiae deletion strains, locus YOR270C, strain vph1, active compounds read low 1.07 | S. cerevisiae deletion strains, locus YOR290C, strain snf2, active compounds read low 1.05 | S. cerevisiae deletion strains, locus YOR316C, strain cot1, active compounds read low 1.02 | S. cerevisiae deletion strains, locus YPL051W, strain arl3, active compounds read low 1 | S. cerevisiae deletion strains, locus YPL055C, strain LGE1, active compounds read low 1.07 | S. cerevisiae deletion strains, locus YPL078C, strain atp4, active compounds read low 1.03 | S. cerevisiae deletion strains, locus YPL106C, strain sse1, active compounds read low 1.02 | S. cerevisiae deletion strains, locus YPL240C, strain hsp82, active compounds read low 1.03 | S. cerevisiae deletion strains, locus YPL241C, strain CIN2, active compounds read low 1.01 | S. cerevisiae deletion strains, locus YPL256C, strain CLN2, active compounds read low 0.992 | S. cerevisiae deletion strains, locus YPR119W, strain clb2, active compounds read low 1.01 | S. cerevisiae deletion strains, locus YPR141C, strain kar3, active compounds read low 1.01 | S. cerevisiae deletion strains, locus YPR163C, strain tif3, active compounds read low 1.02 | S. cerevisiae deletion strains, locus YPR167C, strain met16, active compounds read low 1.01 | S. cerevisiae deletion strains, strain wtn01, active compounds read low 1.03 | S. cerevisiae strains, strain wild type, active compounds read low 1.02

From PubChem BioAssay AID1159580 (chemical genetic matrix, 2015)
